Results published in PubChem BioAssay AID1159580 (chemical genetic matrix, 2015).
In all, about 5,500 compounds went through this assay and about 2,000 (36%) were called active. Roughly 18% stayed inconclusive and do not appear here. No stated cut-off is given here; in the data, active means normalized growth mostly below about 0.91 (no sharp cut-off); inconclusive means no clear call, values can overlap the other calls; inactive means mostly above about 0.92. The list shows a part of the results.

Experiment: chemical genetic growth profiling, strain panel (AID 1159580);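 further: tested at 20 µM; growth read once vehicle control cultures reached saturation at 30 °C; 1 = growth at the plate median or of vehicle wells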
Conditions: S. cerevisiae deletion strains, growth OD
[1] = locus YAL021C, strain ccr4, stronger effect = lower value
[2] = locus YAL026C, strain drs2, stronger effect = lower value
[3] = locus YAL030W, strain snc1, stronger effect = lower value
[4] = locus YBL061C, strain skt5, stronger effect = lower value
[5] = locus YBR009C, strain hhf1, stronger effect = lower value
[6] = locus YBR023C, strain chs3, stronger effect = lower value
[7] = locus YBR171W, strain sec66, stronger effect = lower value
[8] = locus YBR231C, strain swc5, stronger effect = lower value
[9] = locus YBR279W, strain paf1, stronger effect = lower value
[10] = locus YCL011C, strain gbp2, stronger effect = lower value
[11] = locus YCL016C, strain dcc1, stronger effect = lower value
[12] = locus YCL061C, strain MRC1, stronger effect = lower value
[13] = locus YCL069W, strain vba3, stronger effect = lower value
[14] = locus YCR088W, strain abp1, stronger effect = lower value
[15] = locus YDL005C, strain med2, stronger effect = lower value
[16] = locus YDL040C, strain nat1, stronger effect = lower value
[17] = locus YDR001C, strain nth1, stronger effect = lower value
[18] = locus YDR069C, strain doa4, stronger effect = lower value
[19] = locus YDR137W, strain rgp1, stronger effect = lower value
[20] = locus YDR159W, strain sac3, stronger effect = lower value
[21] = locus YDR297W, strain sur2, stronger effect = lower value
[22] = locus YDR334W, strain swr1, stronger effect = lower value
[23] = locus YDR335W, strain msn5, stronger effect = lower value
[24] = locus YDR392W, strain spt3, stronger effect = lower value
[25] = locus YEL003W, strain gim4, stronger effect = lower value
[26] = locus YEL037C, strain rad23, stronger effect = lower value
[27] = locus YEL061C, strain CIN8 (second series), stronger effect = lower value
[28] = locus YER015W, strain faa2, stronger effect = lower value
[29] = locus YER016W, strain bim1, stronger effect = lower value
[30] = locus YER111C, strain swi4, stronger effect = lower value
[31] = locus YER155C, strain BEM2 (second series), stronger effect = lower value
[32] = locus YFR010W, strain ubp6, stronger effect = lower value
[33] = locus YGL167C, strain pmr1, stronger effect = lower value
[34] = locus YGL173C, strain kem1, stronger effect = lower value
[35] = locus YGL227W, strain vid30, stronger effect = lower value
[36] = locus YGL240W, strain doc1, stronger effect = lower value
[37] = locus YGL253W, strain hxk2, stronger effect = lower value
[38] = locus YHR013C, strain ard1, stronger effect = lower value
[39] = locus YHR027C, strain rpn1, stronger effect = lower value
[40] = locus YHR142W, strain chs7, stronger effect = lower value
[41] = locus YJL092W, strain hpr5, stronger effect = lower value
[42] = locus YJL095W, strain BCK1 (second series), stronger effect = lower value
[43] = locus YJL115W, strain asf1, stronger effect = lower value
[44] = locus YJL129C, strain trk1, stronger effect = lower value
[45] = locus YJL154C, strain vps35, stronger effect = lower value
[46] = locus YJL164C, strain tpk1, stronger effect = lower value
[47] = locus YJL166W, strain qcr8, stronger effect = lower value
[48] = locus YJL187C, strain SWE1, stronger effect = lower value
[49] = locus YKL160W, strain elf1, stronger effect = lower value
[50] = locus YKR026C, strain gcn3, stronger effect = lower value
[51] = locus YKR091W, strain srl3, stronger effect = lower value
[52] = locus YLL001W, strain dnm1, stronger effect = lower value
[53] = locus YLL026W, stronger effect = lower value
[54] = locus YLL041C, strain sdh2, stronger effect = lower value
[55] = locus YLR027C, strain aat2, stronger effect = lower value
[56] = locus YLR221C, strain rsa3, stronger effect = lower value
[57] = locus YLR258W, strain gsy2, stronger effect = lower value
[58] = locus YLR262C, strain YPT6 (second series), stronger effect = lower value
[59] = locus YLR320W, strain mms22, stronger effect = lower value
[60] = locus YLR342W, strain FKS1, stronger effect = lower value
[61] = locus YLR357W, strain rsc2, stronger effect = lower value
[62] = locus YLR370C, strain arc18, stronger effect = lower value
[63] = locus YLR384C, strain iki3, stronger effect = lower value
[64] = locus YML120C, strain ndi1, stronger effect = lower value
[65] = locus YMR058W, strain fet3, stronger effect = lower value
[66] = locus YMR125W, strain sto1, stronger effect = lower value
[67] = locus YMR129W, stronger effect = lower value
[68] = locus YMR205C, strain PFK2, stronger effect = lower value
[69] = locus YMR231W, strain pep5, stronger effect = lower value
[70] = locus YNL071W, strain lat1, stronger effect = lower value
[71] = locus YNL209W, strain ssb2, stronger effect = lower value
[72] = locus YNL248C, strain rpa49, stronger effect = lower value
[73] = locus YNL322C, strain KRE1 (second series), stronger effect = lower value
[74] = locus YNR049C, strain mso1, stronger effect = lower value
[75] = locus YOR001W, strain rrp6, stronger effect = lower value
[76] = locus YOR070C, strain gyp1, stronger effect = lower value
[77] = locus YOR080W, strain dia2, stronger effect = lower value
[78] = locus YOR083W, strain WHI5, stronger effect = lower value
[79] = locus YOR106W, strain vam3, stronger effect = lower value
[80] = locus YOR265W, strain rbl2, stronger effect = lower value
[81] = locus YOR270C, strain vph1, stronger effect = lower value
[82] = locus YOR290C, strain snf2, stronger effect = lower value
[83] = locus YPL051W, strain arl3, stronger effect = lower value
[84] = locus YPL078C, strain atp4, stronger effect = lower value
[85] = locus YPL106C, strain sse1, stronger effect = lower value
[86] = locus YPL240C, strain hsp82, stronger effect = lower value

Measured: normalized growth

CC1(C)CC(O)C2(C)CCC3(C)C(=CCC4C5(C)CCC(O)C(C)(CO)C5CCC43C)C2C1 (centres undefined)
inactive: [1] 1.02 | [2] 1.03 | [3] 1.02 | [4] 1.03 | [5] 1.02 | [6] 1.03 | [7] 1.03 | [8] 1.03 | [9] 1.02 | [10] 1.03 | [11] 1.03 | [12] 1.02 | [13] 1.03 | [14] 1.03 | [15] 1.03 | [16] 1.03 | [17] 1.02 | [18] 1.04 | [19] 0.956 | [20] 1.04 | locus YDR195W, strain ref2 1 | [21] 1.02 | [22] 1.03 | [23] 1.03 | [24] 1.03 | [25] 1.02 | [26] 1.02 | [27] 1.02 | [28] 1.02 | [29] 1.03 | [30] 1.03 | [31] 1.04 | [32] 1.03 | [33] 1.02 | [34] 1.03 | [35] 1.03 | [36] 1.02 | [37] 1.03 | [38] 1.04 | [39] 1.02 | [40] 1.03 | [41] 1.03 | [42] 1.04 | [43] 1.04 | [44] 1.04 | [45] 1.02 | [46] 1.03 | [47] 1.02 | [48] 1.02 | [49] 1.02 | [50] 1.04 | [51] 1.03 | [52] 1.03 | [53] 1.03 | [54] 1.03 | [55] 1.03 | [56] 1.02 | [57] 1.04 | [58] 0.994 | [59] 1.04 | [60] 1.02 | [61] 1.02 | [62] 1.03 | [63] 1.03 | [64] 1.04 | [65] 1.02 | [66] 1.04 | [67] 1.02 | [68] 1.03 | [69] 1.03 | [70] 1.02 | [71] 1.03 | [72] 1.02 | [73] 1.02 | [74] 1.04 | [75] 1.04 | [76] 1.03 | [77] 1.03 | [78] 1.02 | [79] 1.03 | [80] 1.03 | [81] 1.03 | [82] 1.03 | [83] 1.02 | [84] 1.03 | [85] 1.05 | [86] 1.03

CC(CC(=O)C(O)C(C)(C)O)C1C(=O)CC2(C)C3=CCC4C(C)(C)C(OC5OCC(O)C(O)C5O)CCC45CC35C(O)CC12C (centres undefined)
inactive: [1] 1.01 | [2] 1.01 | [3] 1.01 | [4] 1.01 | [5] 1.01 | [6] 1.02 | [7] 1.03 | [8] 1.01 | [9] 1.02 | [10] 1.01 | [11] 1.01 | [12] 1.01 | [13] 1 | [14] 1.02 | [15] 1.01 | [16] 1.02 | [17] 1.01 | [18] 1.01 | [19] 0.974 | [20] 1.02 | locus YDR195W, strain ref2 0.987 | [21] 1.01 | [22] 1.02 | [23] 1.02 | [24] 1.04 | [25] 1.01 | [26] 1.07 | [27] 1.01 | [28] 1.01 | [29] 1.02 | [30] 1.01 | [31] 1.02 | [32] 1.01 | [33] 1.01 | [34] 1.03 | [35] 1.01 | [36] 1.01 | [37] 1.02 | [38] 1.02 | [39] 1.01 | [40] 1 | [41] 1.02 | [42] 1.01 | [43] 1.01 | [44] 1.02 | [45] 1.02 | [46] 1.03 | [47] 1.01 | [48] 1.01 | [49] 1.01 | [50] 1.02 | [51] 1.02 | [52] 1.03 | [53] 1.02 | [54] 1.01 | [55] 1 | [56] 1.01 | [57] 1.02 | [58] 1.02 | [59] 1.03 | [60] 1.01 | [61] 1.02 | [62] 0.995 | [63] 1.01 | [64] 1.02 | [65] 1.01 | [66] 1.03 | [67] 1.01 | [68] 1.02 | [69] 1 | [70] 1.01 | [71] 1.01 | [72] 1.01 | [73] 1.01 | [74] 1.02 | [75] 1.01 | [76] 1.01 | [77] 1.02 | [78] 1.02 | [79] 1 | [80] 1.01 | [81] 1.02 | [82] 1.02 | [83] 1.01 | [84] 1.02 | [85] 1 | [86] 1.02
